The values that follow come from PubChem BioAssay AID540351 (The Scripps Research Institute Molecular Screening Center, 2011).

The experiment has as its system Imidazoline I2. Put plainly: off-target receptor, channel and CYP panel, profiling panel, selectivity assay for S1P3 agonist project, biochemical, Ricerca HitProfilingScreen, CYP450 (AID 540351). Particulars: Ricerca receptor/enzyme binding panel plus CYP450, Central, at 30 µM, stronger effect = higher value.

Unmarked numbers belong to inactive results. How the calls were made is not given here.

On to `O=C(c1cc(C2CC2)on1)N(C1CCCCC1)C1CCCCC1`, for which the inhibition was 23%.
